ChEMBL document CHEMBL1961873, “Compounds: GSK PKIS; Assays: Nanosyn kinase panel” (2012)

Key:
[1] = target: T1, Inhibitor of nuclear factor kappa-B kinase subunit epsilon (Homo sapiens) (UniProt Q14164); conditions: at 1 µM;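 also: reported values are averaged percent inhibition figures against human IKKε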
T1 sequence (whole entry): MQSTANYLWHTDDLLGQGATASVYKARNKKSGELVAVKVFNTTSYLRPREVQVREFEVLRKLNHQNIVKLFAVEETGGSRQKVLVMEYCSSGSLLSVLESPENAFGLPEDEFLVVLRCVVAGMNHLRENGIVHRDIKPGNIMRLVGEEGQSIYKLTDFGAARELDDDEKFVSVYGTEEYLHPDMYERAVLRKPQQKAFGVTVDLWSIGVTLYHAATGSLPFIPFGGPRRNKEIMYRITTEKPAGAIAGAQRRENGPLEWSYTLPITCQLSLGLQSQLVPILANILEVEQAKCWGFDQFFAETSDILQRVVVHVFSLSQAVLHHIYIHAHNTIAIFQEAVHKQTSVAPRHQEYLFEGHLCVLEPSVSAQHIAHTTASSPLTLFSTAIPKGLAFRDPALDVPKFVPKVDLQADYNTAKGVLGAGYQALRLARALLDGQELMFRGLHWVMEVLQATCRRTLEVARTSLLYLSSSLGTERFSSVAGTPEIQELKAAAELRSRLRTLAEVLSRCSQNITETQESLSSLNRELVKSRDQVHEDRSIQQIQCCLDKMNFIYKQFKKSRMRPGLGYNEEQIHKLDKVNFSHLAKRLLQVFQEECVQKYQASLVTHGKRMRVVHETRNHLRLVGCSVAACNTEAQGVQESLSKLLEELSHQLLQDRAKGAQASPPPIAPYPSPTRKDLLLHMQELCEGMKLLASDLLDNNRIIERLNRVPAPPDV

[2] = target: T2, Serine/threonine-protein kinase Nek1 (Homo sapiens) (UniProt Q96PY6); conditions: at 0.1 µM
T2 sequence (whole entry): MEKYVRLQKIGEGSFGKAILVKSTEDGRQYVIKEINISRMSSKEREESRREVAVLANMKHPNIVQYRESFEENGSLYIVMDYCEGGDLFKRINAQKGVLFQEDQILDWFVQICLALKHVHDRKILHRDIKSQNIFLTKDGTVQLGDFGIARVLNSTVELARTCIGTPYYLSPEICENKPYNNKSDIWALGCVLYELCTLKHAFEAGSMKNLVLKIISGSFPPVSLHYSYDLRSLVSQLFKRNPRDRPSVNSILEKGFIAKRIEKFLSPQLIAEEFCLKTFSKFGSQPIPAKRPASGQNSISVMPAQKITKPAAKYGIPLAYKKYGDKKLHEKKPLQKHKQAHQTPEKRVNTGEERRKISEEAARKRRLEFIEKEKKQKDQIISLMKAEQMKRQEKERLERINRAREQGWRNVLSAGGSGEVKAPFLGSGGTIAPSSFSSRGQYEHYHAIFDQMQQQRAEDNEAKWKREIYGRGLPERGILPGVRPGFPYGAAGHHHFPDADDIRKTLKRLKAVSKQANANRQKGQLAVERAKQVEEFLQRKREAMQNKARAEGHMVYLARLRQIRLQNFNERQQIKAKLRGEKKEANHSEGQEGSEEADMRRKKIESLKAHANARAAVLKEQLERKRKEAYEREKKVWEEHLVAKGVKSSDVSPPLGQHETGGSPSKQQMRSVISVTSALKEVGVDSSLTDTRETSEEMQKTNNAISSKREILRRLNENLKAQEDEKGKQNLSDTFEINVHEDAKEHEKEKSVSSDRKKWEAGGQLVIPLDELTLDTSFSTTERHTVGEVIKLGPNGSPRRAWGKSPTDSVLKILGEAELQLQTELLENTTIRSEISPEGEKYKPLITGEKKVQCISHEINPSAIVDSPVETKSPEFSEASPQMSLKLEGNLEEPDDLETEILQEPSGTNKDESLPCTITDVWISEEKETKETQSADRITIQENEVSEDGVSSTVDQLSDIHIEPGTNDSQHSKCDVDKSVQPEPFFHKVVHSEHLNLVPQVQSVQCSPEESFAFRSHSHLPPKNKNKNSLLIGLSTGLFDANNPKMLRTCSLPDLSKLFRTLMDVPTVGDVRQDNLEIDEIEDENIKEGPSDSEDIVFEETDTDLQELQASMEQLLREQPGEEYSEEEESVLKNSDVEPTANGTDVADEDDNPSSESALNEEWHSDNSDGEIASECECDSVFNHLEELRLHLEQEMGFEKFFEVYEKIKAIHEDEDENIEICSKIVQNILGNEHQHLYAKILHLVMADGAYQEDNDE

[3] = target: T2, Serine/threonine-protein kinase Nek1 (Homo sapiens); conditions: at 1 µM
[4] = target: T3, Serine/threonine-protein kinase Nek2 (Homo sapiens) (UniProt P51955); conditions: at 0.1 µM
T3 sequence (whole entry): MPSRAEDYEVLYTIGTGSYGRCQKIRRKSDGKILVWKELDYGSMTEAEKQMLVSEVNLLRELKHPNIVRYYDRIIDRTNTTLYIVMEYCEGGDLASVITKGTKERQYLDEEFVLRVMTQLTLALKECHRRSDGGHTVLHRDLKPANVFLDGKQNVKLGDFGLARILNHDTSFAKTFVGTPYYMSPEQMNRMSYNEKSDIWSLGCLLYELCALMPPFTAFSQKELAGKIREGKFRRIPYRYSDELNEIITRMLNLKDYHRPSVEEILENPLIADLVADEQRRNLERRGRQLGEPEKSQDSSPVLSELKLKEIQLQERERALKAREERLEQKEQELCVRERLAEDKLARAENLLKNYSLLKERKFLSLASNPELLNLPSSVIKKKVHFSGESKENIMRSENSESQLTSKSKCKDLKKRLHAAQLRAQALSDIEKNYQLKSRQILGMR

[5] = target: T3, Serine/threonine-protein kinase Nek2 (Homo sapiens); conditions: at 1 µM
[6] = target: Serine/threonine-protein kinase Nek6 (Homo sapiens) (UniProt Q9HC98); conditions: at 0.1 µM
[7] = target: Serine/threonine-protein kinase Nek6 (Homo sapiens) (UniProt Q9HC98); conditions: at 1 µM
[8] = target: Serine/threonine-protein kinase Nek7 (Homo sapiens) (UniProt Q8TDX7); conditions: at 0.1 µM
[9] = target: Serine/threonine-protein kinase Nek7 (Homo sapiens) (UniProt Q8TDX7); conditions: at 1 µM
[10] = target: T4, Serine/threonine-protein kinase Nek9 (Homo sapiens) (UniProt Q8TD19); conditions: at 0.1 µM
T4 sequence (whole entry): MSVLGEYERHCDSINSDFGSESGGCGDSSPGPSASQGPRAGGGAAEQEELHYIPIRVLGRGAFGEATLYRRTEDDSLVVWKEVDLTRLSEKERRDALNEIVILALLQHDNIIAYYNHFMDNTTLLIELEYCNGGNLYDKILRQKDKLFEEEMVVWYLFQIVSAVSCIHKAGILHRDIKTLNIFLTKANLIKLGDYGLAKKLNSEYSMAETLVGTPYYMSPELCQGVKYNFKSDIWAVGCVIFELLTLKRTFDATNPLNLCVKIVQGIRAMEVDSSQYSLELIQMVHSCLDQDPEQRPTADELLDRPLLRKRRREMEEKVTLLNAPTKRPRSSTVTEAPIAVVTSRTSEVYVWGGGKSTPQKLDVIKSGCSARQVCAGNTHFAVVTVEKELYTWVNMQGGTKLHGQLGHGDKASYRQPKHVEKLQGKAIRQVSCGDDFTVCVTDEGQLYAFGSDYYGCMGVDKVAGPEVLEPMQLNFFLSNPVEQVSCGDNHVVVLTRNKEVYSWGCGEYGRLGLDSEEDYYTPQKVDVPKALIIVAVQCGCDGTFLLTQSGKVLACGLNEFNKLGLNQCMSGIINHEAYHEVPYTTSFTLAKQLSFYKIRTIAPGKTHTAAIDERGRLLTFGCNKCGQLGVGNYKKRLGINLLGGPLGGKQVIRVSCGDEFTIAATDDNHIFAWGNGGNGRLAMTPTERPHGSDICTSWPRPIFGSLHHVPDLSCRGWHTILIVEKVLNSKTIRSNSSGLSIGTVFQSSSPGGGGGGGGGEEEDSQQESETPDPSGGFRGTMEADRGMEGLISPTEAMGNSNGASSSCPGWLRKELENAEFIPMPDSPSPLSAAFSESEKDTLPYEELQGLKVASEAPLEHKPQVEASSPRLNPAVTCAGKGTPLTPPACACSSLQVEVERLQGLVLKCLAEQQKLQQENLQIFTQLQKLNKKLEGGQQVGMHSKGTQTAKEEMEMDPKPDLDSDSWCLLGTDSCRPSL

[11] = target: T4, Serine/threonine-protein kinase Nek9 (Homo sapiens); conditions: at 1 µM
[12] = target: Serine/threonine-protein kinase PLK1 (Homo sapiens) (UniProt P53350); conditions: at 0.1 µM
[13] = target: Serine/threonine-protein kinase PLK1 (Homo sapiens) (UniProt P53350); conditions: at 1 µM
[14] = target: T5, Dual specificity protein kinase TTK (Homo sapiens) (UniProt P33981); conditions: at 0.1 µM
T5 sequence (whole entry): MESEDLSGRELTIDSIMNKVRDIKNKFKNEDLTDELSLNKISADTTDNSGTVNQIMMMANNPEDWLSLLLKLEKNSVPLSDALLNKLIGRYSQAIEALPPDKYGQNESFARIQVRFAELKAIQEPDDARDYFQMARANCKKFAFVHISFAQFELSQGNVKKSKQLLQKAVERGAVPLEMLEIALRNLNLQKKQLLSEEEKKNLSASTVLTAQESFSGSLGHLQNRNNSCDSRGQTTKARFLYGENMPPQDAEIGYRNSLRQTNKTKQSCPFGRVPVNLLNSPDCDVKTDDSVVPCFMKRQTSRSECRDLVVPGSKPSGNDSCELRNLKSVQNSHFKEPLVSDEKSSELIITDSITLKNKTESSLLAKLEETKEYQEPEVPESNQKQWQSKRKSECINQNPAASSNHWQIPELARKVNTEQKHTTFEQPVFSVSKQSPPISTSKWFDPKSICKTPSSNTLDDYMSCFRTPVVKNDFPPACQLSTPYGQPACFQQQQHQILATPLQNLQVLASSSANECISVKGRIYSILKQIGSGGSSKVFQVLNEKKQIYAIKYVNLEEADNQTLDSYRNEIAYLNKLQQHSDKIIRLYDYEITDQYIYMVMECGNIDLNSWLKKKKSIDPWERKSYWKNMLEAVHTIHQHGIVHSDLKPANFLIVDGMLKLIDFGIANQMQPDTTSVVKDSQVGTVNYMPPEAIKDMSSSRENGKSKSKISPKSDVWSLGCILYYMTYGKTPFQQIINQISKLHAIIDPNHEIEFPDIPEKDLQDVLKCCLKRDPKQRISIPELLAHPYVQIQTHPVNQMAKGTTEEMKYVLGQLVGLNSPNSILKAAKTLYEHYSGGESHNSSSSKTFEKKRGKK

[15] = tested on: T6, Receptor-type tyrosine-protein kinase FLT3 (Homo sapiens), P36888 [D835Y]; conditions: at 1 µM
T6 sequence (whole entry): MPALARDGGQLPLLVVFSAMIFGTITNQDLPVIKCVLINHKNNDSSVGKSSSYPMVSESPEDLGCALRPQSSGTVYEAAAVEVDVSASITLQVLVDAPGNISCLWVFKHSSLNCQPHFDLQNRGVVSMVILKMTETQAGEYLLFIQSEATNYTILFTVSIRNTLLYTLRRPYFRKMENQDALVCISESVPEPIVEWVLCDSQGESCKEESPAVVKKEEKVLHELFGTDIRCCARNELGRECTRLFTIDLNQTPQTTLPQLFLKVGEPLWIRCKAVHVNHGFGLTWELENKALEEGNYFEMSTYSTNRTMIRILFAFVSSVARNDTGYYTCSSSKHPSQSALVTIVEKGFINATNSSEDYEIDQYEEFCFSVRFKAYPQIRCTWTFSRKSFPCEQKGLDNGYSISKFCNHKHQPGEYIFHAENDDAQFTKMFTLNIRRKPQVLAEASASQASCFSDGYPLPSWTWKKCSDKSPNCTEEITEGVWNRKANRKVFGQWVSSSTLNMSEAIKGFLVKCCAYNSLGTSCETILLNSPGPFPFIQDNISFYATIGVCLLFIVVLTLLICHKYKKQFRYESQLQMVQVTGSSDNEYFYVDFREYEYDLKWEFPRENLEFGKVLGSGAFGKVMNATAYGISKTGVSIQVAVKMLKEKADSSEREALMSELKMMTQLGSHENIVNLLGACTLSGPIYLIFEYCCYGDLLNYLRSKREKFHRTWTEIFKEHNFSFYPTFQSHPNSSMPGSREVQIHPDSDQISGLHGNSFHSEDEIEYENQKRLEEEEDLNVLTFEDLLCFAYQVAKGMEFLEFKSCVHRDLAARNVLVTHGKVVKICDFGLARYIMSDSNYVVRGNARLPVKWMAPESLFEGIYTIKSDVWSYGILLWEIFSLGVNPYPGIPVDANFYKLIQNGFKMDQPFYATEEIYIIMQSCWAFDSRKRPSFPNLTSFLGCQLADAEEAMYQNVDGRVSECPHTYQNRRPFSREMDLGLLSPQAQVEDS

[16] = target: Vascular endothelial growth factor receptor 3 (Homo sapiens) (UniProt P35916); conditions: at 0.1 µM
[17] = target: Vascular endothelial growth factor receptor 3 (Homo sapiens) (UniProt P35916); conditions: at 1 µM
[18] = target: Macrophage colony-stimulating factor 1 receptor (Homo sapiens) (UniProt P07333); conditions: at 0.1 µM
[19] = target: Macrophage colony-stimulating factor 1 receptor (Homo sapiens) (UniProt P07333); conditions: at 1 µM
[20] = target: Tyrosine-protein kinase Fyn (Homo sapiens) (UniProt P06241); conditions: at 0.1 µM
Chain of Tyrosine-protein kinase Fyn (Homo sapiens) (P06241 2-537 limits assumed): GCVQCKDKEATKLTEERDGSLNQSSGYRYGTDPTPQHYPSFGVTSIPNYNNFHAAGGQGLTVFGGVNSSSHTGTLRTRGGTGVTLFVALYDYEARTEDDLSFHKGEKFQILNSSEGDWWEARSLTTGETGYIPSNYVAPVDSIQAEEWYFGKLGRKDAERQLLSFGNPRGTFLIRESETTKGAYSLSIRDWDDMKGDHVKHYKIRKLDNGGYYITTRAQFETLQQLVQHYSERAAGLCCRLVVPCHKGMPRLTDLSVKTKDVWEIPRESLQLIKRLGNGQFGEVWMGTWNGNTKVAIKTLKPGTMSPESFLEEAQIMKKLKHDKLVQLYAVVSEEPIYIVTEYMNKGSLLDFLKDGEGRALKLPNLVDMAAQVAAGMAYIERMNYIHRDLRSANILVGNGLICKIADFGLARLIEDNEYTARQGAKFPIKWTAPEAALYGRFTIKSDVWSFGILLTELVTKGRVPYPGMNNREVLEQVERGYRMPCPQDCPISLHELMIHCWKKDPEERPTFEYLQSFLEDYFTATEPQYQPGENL

Chain of Serine/threonine-protein kinase Nek6 (Homo sapiens) (Q9HC98 whole entry): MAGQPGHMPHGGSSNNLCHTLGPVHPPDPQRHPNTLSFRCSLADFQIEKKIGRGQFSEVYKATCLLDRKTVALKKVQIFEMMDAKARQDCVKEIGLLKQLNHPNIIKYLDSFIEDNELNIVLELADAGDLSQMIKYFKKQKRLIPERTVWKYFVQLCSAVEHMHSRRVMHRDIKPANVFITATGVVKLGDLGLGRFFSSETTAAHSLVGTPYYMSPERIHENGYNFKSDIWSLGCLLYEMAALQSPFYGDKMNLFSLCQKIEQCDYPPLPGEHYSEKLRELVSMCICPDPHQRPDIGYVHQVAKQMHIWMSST
Chain of Serine/threonine-protein kinase PLK1 (Homo sapiens) (P53350 whole entry): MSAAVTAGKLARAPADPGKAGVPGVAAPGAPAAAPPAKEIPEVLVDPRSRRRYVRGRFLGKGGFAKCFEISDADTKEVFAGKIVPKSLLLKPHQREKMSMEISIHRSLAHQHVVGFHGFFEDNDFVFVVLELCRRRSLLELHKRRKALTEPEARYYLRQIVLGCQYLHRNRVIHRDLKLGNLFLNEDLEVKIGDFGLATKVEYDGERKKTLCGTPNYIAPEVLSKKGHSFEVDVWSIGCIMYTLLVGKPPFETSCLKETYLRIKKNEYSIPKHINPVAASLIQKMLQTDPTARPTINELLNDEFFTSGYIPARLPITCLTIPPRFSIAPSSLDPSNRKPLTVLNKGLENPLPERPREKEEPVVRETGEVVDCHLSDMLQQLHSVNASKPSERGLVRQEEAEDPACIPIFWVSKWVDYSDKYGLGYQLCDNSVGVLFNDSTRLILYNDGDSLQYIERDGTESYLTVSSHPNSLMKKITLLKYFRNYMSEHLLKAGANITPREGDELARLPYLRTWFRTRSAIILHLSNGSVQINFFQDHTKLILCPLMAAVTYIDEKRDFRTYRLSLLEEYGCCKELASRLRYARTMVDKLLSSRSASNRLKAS
Chain of Serine/threonine-protein kinase Nek7 (Homo sapiens) (Q8TDX7 whole entry, looked up): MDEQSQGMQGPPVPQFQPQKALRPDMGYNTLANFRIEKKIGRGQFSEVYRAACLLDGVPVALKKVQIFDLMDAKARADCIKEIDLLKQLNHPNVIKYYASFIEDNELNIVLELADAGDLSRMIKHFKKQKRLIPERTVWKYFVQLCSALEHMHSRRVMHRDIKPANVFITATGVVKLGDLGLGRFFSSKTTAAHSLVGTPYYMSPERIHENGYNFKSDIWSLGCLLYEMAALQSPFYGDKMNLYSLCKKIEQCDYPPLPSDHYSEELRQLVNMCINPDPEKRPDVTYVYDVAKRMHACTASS
Chain of Vascular endothelial growth factor receptor 3 (Homo sapiens) (P35916 whole entry): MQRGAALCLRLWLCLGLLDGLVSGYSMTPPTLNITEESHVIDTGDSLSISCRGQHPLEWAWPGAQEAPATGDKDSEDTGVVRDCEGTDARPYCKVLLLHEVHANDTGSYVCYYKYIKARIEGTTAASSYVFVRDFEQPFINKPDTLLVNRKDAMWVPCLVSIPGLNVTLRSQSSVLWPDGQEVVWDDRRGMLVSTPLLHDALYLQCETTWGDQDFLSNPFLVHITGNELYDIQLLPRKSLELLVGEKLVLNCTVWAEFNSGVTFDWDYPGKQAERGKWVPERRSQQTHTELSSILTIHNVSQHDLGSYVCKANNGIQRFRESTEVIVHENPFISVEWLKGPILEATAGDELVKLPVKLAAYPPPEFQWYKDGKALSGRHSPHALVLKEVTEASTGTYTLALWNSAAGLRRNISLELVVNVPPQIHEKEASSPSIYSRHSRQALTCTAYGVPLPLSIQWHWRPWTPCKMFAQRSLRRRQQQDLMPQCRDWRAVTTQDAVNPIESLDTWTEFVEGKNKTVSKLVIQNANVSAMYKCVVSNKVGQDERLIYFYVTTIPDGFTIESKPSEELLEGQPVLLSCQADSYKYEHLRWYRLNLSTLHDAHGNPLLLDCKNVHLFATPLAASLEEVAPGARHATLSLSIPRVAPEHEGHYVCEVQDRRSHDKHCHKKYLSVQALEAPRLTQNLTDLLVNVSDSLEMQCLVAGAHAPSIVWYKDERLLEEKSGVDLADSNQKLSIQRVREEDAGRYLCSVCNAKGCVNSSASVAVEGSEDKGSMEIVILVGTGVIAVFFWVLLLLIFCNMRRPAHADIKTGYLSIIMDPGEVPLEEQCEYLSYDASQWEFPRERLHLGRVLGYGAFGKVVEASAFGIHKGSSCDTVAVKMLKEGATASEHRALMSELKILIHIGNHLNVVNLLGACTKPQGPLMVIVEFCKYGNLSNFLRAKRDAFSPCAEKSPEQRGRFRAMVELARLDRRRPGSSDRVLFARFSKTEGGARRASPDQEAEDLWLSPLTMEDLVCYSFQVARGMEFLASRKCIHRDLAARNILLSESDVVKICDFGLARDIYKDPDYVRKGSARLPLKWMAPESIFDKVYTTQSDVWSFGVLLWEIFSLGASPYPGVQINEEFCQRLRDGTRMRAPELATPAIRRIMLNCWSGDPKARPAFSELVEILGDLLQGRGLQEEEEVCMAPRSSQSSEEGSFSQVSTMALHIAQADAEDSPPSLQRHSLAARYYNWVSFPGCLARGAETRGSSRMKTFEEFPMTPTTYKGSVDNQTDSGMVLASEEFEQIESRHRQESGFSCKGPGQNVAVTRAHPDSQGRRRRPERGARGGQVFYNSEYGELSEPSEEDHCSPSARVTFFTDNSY
Chain of Macrophage colony-stimulating factor 1 receptor (Homo sapiens) (P07333 whole entry): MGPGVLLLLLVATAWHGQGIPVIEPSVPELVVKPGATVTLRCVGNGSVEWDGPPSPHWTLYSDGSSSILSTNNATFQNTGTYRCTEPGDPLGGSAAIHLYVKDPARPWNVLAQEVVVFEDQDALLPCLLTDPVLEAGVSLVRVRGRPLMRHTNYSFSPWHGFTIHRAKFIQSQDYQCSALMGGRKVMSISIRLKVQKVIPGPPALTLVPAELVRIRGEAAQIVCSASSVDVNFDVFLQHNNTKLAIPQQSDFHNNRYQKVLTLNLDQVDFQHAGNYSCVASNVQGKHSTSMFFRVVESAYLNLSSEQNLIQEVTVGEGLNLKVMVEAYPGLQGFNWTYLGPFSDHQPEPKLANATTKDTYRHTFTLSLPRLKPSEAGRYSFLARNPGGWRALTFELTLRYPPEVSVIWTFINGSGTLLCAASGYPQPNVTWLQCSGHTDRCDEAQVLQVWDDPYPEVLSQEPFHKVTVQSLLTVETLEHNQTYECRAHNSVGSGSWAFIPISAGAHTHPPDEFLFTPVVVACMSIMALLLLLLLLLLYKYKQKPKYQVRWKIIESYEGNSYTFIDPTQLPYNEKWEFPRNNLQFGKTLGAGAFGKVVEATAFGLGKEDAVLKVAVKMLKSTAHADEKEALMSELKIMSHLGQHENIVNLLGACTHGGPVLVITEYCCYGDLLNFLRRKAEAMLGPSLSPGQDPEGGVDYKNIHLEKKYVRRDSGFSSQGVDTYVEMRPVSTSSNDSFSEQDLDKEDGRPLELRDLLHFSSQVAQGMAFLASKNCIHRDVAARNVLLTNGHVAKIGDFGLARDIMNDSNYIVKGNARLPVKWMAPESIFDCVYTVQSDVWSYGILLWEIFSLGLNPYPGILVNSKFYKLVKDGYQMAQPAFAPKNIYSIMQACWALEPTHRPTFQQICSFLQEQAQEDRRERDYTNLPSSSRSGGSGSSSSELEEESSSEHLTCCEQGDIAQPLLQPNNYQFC

SMILES	inhibition [1] [%]	inhibition [2] [%]	inhibition [3] [%]	inhibition [4] [%]	inhibition [5] [%]	inhibition [6] [%]	inhibition [7] [%]	inhibition [8] [%]	inhibition [9] [%]	inhibition [10] [%]	inhibition [11] [%]	inhibition [12] [%]	inhibition [13] [%]	inhibition [14] [%]	inhibition [15] [%]	inhibition [16] [%]	inhibition [17] [%]	inhibition [18] [%]	inhibition [19] [%]	inhibition [20] [%]
c1cnn2ncc(-c3ccnc(NCCCN4CCOCC4)n3)c2c1	13.4	1.91	0.27	4.15	4.3	0.45	2.66	5.96	1.47	14.8	9.51	4.18	3.55	9.47	1.99	0.01	0.07	-0.33	5.17	2.47
Cc1nnc(-c2cccc(-c3ccc(C(=O)NCC4CC4)cc3)c2)o1	8.77	3.27	4	6.76	5.41	2.74	6.86	4.29	4.11	4.46	7.69	4.37	3.89	9.53	0.86	4.47	-1.03	2.5	1.96	1.1
